The record followed here is the antibiotic and cytotoxicity screens of Wong et al. (2023).

In all, about 39,000 compounds went through this assay and about 500 (1.3%) were called active. For the sample, actives were picked, then their nearest neighbours and some compounds at random.

The assay relates to S. aureus RN4220. The assay is described as follows: growth inhibition call (relative growth <= 0.2). As to conditions: 50 µM.
Regarding `Cc1noc(C)c1NC(=O)N(C)C[C@@H]1OCCCC[C@@H](C)Oc2ccc(NC(=O)CCC(F)(F)F)cc2C(=O)N([C@H](C)CO)C[C@@H]1C`, the growth inhibition call was “inactive”.
In the case of `C[C@@H]1CCCCO[C@@H](CN(C)C(=O)CCCN(C)C)[C@H](C)CN([C@@H](C)CO)C(=O)c2cc(NC(=O)Nc3ccc(F)cc3)ccc2O1`, the growth inhibition call was “inactive”.
As for `CCS(=O)(=O)N1C[C@]2(CN(C2)S(=O)(=O)c2cn(cn2)C)c2c([nH]c3cc(ccc23)OC)[C@H]1CO`, the entry is “inactive”; as for `C[C@@H]1CCCCO[C@H](CN(C)C(=O)Nc2ccc(C(F)(F)F)cc2)[C@H](C)CN([C@@H](C)CO)C(=O)c2cc(NS(=O)(=O)c3cn(C)cn3)ccc2O1`, “inactive”.
For `C/C=C/C1=C(C(=O)O)N2C(=O)[C@@H](NC(=O)[C@H](N)c3ccc(O)cc3)[C@H]2SC1`, the growth inhibition call was “active”.
Regarding `Cc1noc(C[C@@H]2C[C@@H]3CN(S(C)(=O)=O)C[C@@H]3O2)n1`, the growth inhibition call was “inactive”.
`C[C@H](CO)N1C[C@H](C)[C@H](CN(C)S(=O)(=O)c2ccc(F)cc2)Oc2ncc(-c3ccncc3)cc2C1=O`: the growth inhibition call was “inactive”.
As to `C[C@H](CO)N1C[C@H](C)[C@@H](CN(C)S(=O)(=O)c2cn(C)cn2)OCCCC[C@H](C)Oc2ccc(NS(=O)(=O)c3cn(C)cn3)cc2C1=O`, the growth inhibition call was “inactive”.
For the molecule `C[C@H]1CN([C@@H](C)CO)C(=O)c2cccc(NC(=O)Nc3ccc(C(F)(F)F)cc3)c2O[C@@H]1CN(C)C(=O)Nc1ccc(C(F)(F)F)cc1`, the growth inhibition call is “inactive”.
`CC(C)(C)[S@@+]([O-])N1Cc2cc(C(=O)O)nc(-c3ccc(Br)cc3)c2[C@H]1CCO[Si](C)(C)C(C)(C)C`: the growth inhibition call is “active”.
On to `CC(=O)Oc1cc(-c2coc3cc(OC(C)=O)c(OC(C)=O)c(OC(C)=O)c3c2=O)cc(OC(C)=O)c1OC(C)=O`, for which the growth inhibition call was “inactive”.
Consider `C[C@@H]1CCCCO[C@@H](CN(C)C(=O)Nc2ccc3c(c2)OCO3)[C@@H](C)CN([C@@H](C)CO)C(=O)c2cc(NC(=O)Cc3ccccc3)ccc2O1`, for which the growth inhibition call was “inactive”.
Consider `CO[C@H]1C[C@@H](O[C@@H]2/C(C)=C/C[C@@H]3C[C@@H](C[C@]4(CC[C@H](C)[C@@H](C5CCCCC5)O4)O3)OC(=O)[C@@H]3C=C(C)/C(=N/O)[C@H]4OC/C(=C\C=C\[C@@H]2C)[C@]43O)O[C@@H](C)[C@@H]1O`, for which the growth inhibition call was “inactive”.
With `CN(C)[C@@H]1C(=O)C(C(=O)NCN2CCCC2)=C(O)[C@@]2(O)C(O)=C3C(=O)c4c(O)cccc4[C@@](C)(O)[C@H]3C[C@@H]12`, the growth inhibition call is “active”.
As for `O=C(C[C@H]1C=C[C@H](NS(=O)(=O)c2ccc(F)cc2)[C@@H](CO)O1)N1CCC(Cc2ccccc2)CC1`, the growth inhibition call is “inactive”.
As to `CC[C@@H]1OC(=O)C[C@@H](O)[C@H](C)[C@@H](O[C@@H]2O[C@H](C)[C@@H](O)[C@H](N(C)C)[C@H]2O)[C@@H](CCN2C[C@H](C)C[C@H](C)C2)C[C@@H](C)C(=O)/C=C/C(C)=C\[C@@H]1CO[C@@H]1O[C@H](C)[C@@H](O)[C@@H](OC)[C@H]1OC`, the growth inhibition call is “active”.
For the molecule `O=C1O[C@@H](c2ccccc2)[C@@H](c2ccccc2)N2[C@@H](c3ccc(O)cc3)[C@]3(C(=O)Nc4ccc(C#CC5=CCCCC5)cc43)[C@@H](C(=O)N3CCCCCCC3)[C@H]12`, the growth inhibition call is “inactive”.
On to `C[C@H](CO)N1C[C@H](C)[C@H](CN(C)Cc2cccc(F)c2)Oc2cc(C#CC3CC3)ccc2S1(=O)=O`, for which the growth inhibition call is “inactive”.
For the molecule `COc1ccc(S(=O)(=O)N(C)C[C@@H]2OCc3cn(nn3)CCCC(=O)N([C@H](C)CO)C[C@H]2C)cc1`, the growth inhibition call is “inactive”.
As for `COC(=O)c1cc(=O)nc2n1[C@H]1O[C@H](CO)[C@H](O)[C@H]1O2`, the entry is “inactive”.
As to `O=C(O)c1ccc(S(=O)(=O)N(Cl)Cl)cc1`, the growth inhibition call was “inactive”.
For `Cc1noc(C)c1NC(=O)Nc1ccc2c(c1)C(=O)N([C@H](C)CO)C[C@@H](C)[C@H](CN(C)C(=O)Nc1cccc3ccccc13)O2`, the growth inhibition call was “inactive”.
`CC(=O)OC[C@H]1O[C@@](COC(C)=O)(O[C@H]2O[C@H](COC(C)=O)[C@@H](OC(C)=O)[C@H](OC(C)=O)[C@H]2OC(C)=O)[C@@H](OC(C)=O)[C@@H]1OC(C)=O`: the growth inhibition call is “inactive”.
Turning to `C[C@@H](O)COC[C@H]1O[C@@H]2O[C@H]3[C@H](O)[C@@H](O)[C@@H](O[C@H]4[C@H](O)[C@@H](O)[C@@H](O[C@H]5[C@H](O)[C@@H](O)[C@@H](O[C@H]6[C@H](O)[C@@H](O)[C@@H](O[C@H]7[C@H](O)[C@@H](O)[C@@H](O[C@H]8[C@H](O)[C@@H](O)[C@@H](O[C@H]1[C@H](O)[C@H]2O)O[C@@H]8COC[C@@H](C)O)O[C@@H]7COC[C@@H](C)O)O[C@@H]6COC[C@@H](C)O)O[C@@H]5COC[C@@H](C)O)O[C@@H]4COC[C@@H](C)O)O[C@@H]3COC[C@@H](C)O`, the growth inhibition call is “inactive”.
On to `COC(=O)[C@@H](N)Cc1ccc(-n2cc(CCC(=O)NO)nn2)cc1`, for which the growth inhibition call was “active”.
As for `CCOc1nc2cccc(C(=O)O[C@@H](C)OC(=O)OC3CCCCC3)c2n1Cc1ccc(-c2ccccc2-c2nn[nH]n2)cc1`, the entry is “active”; as for `CCCCc1oc2ccccc2c1C(=O)c1cc(I)c(OCCN(CC)CC)c(I)c1.Cl`, “inactive”; as for `C[C@H](CO)N1C[C@H](C)[C@@H](CN(C)C(=O)C2CCOCC2)Oc2ncc(C#Cc3ccccc3F)cc2C1=O`, “inactive”.
For `C[C@@H]1CN([C@@H](C)CO)C(=O)Cc2cc(NC(=O)c3ccncc3)ccc2O[C@@H]1CN(C)S(=O)(=O)c1ccc(F)cc1` the value was “inactive”; for `O=C(Nc1ccccc1)c1ccccc1`, “inactive”.
Turning to `O=C(N[C@@H](c1ccc(-c2ccccc2)cc1)c1cnccn1)C1CCN(CCOc2ccc(F)cc2)CC1`, the growth inhibition call is “active”.
Take `CCO[C@@H]1OC(C(=O)N2CCOCC2)=C[C@H](C2CC2)[C@H]1CCCOC(=O)NCCCCCC(=O)NO`: the growth inhibition call is “inactive”.
With `CC(C)(C)C(=O)C[n+]1ccc(C(N)=O)cc1`, the growth inhibition call was “inactive”.
As for `C[C@@H]1CCCCO[C@H](CN(C)C(=O)CCCN(C)C)[C@@H](C)CN([C@H](C)CO)C(=O)c2cc(N(C)C)ccc2O1`, the entry is “inactive”.
Consider `C[C@@H]1CCCCO[C@H](CN(C)Cc2ccc(C(F)(F)F)cc2)[C@@H](C)CN([C@@H](C)CO)C(=O)c2cc(NS(=O)(=O)c3cn(C)cn3)ccc2O1`, for which the growth inhibition call was “inactive”.
As for `CCN1CCN(C(=O)NC(C(=O)NC2C(=O)N3C(C(=O)O)=C(CSc4nnnn4C)CSC23)c2ccc(O)cc2)C(=O)C1=O` (stereo unspecified), the entry is “active”; as for `O=C(CCCCCCC(=O)Nc1ccccc1)NO`, “inactive”.
As to `c1ccc(-c2nc(C34CC5CC(CC(C5)C3)C4)cs2)cc1`, the growth inhibition call was “inactive”.
Take `CN(C)CC(=O)N[C@H]1CC[C@H](CCNC(=O)C2CCC2)O[C@@H]1CO`: the growth inhibition call was “inactive”.
Turning to `C[C@@H]1CCCCO[C@@H](CN(C)S(=O)(=O)c2cccs2)[C@H](C)CN([C@H](C)CO)C(=O)c2cc(NC(=O)Nc3ccc(F)cc3)ccc2O1`, the growth inhibition call is “inactive”.
Consider `Cl.O=C(O)c1cn(-c2ccc(F)cc2)c2cc(N3CCNCC3)c(F)cc2c1=O`, for which the growth inhibition call was “active”.
For `CN1C(=O)c2cc(NC(=O)c3cccs3)ccc2OC[C@@H]2O[C@@H](CC(=O)NCCN3CCCCC3)CC[C@@H]21` the value was “inactive”; for `COc1ccc(NC(=O)Nc2ccc3c(c2)C(=O)N([C@H](C)CO)C[C@H](C)[C@@H](CN(C)C(=O)Nc2ccccc2)OCCCC[C@@H](C)O3)cc1`, “inactive”.
As for `Cc1sc(Nc2ccccc2)nc1-c1ccc(Cl)cc1`, the growth inhibition call is “inactive”.
For `C[C@@H]1CN([C@@H](C)CO)C(=O)Cc2cc(NC(=O)NC3CCCCC3)ccc2O[C@H]1CN(C)C(=O)Nc1ccc(C(F)(F)F)cc1` the value was “inactive”.
For the molecule `NCC1OC(OC2C(N)CC(N)C(OC3OC(CO)C(O)C(N)C3O)C2O)C(N)C(O)C1O.O=S(=O)(O)O` (stereo unspecified), the growth inhibition call is “active”.
As for `COc1ccc(S(=O)(=O)Nc2ccc3c(c2)C(=O)N([C@H](C)CO)C[C@H](C)[C@@H](CN(C)C(=O)CCC(F)(F)F)OCCCC[C@@H](C)O3)cc1`, the growth inhibition call is “inactive”.
As for `COC(=O)CCc1ccc(OC)cc1O`, the entry is “inactive”; as for `C[C@H](CO)N1C[C@H](C)[C@@H](CN(C)Cc2ccncc2)OCCCC[C@H](C)Oc2ccc(NC(=O)Nc3ccc4c(c3)OCO4)cc2C1=O`, “inactive”; as for `NC(=O)CSc1nnnn1-c1ccccc1`, “inactive”.
Regarding `C[C@H]1CN([C@@H](C)CO)C(=O)c2cc(NC(=O)C3CCCCC3)ccc2O[C@H]1CN(C)Cc1ccc(Cl)c(Cl)c1`, the growth inhibition call was “inactive”.
`C[C@H](O)[C@H](O)[C@@H](O)[C@@H](O)/C=N/NC(=O)c1ccc(C(=O)NO)cc1`: the growth inhibition call was “inactive”.
For `CC[C@H]1OC(=O)[C@H](C)[C@@H](O[C@H]2C[C@@](C)(OC)[C@@H](O)[C@H](C)O2)[C@H](C)[C@@H](O[C@@H]2O[C@H](C)C[C@H](N(C)C)[C@H]2O)[C@](C)(O)C[C@@H](C)CN(C)[C@H](C)[C@@H](O)[C@]1(C)O`, the growth inhibition call was “inactive”.
As for `CN(C)CC(=O)N[C@H]1CC[C@@H](CC(=O)O)O[C@H]1CO`, the entry is “inactive”; as for `CCOC(=O)CCC(=O)OC1C(OC2C(C)C(OC3CC(C)(OC)C(O)C(C)O3)C(C)C(=O)OC(CC)C(C)(O)C(O)C(C)C(=O)C(C)CC2(C)O)OC(C)CC1N(C)C` (stereo unspecified), “active”; as for `O=C(C[C@@H]1CC[C@@H]2[C@H](COC[C@H](O)CN2C(=O)Nc2ccc(Cl)c(Cl)c2)O1)NCc1ccncc1`, “inactive”.
`C[C@H]1CN([C@@H](C)CO)C(=O)Cc2cc(NS(=O)(=O)c3cn(C)cn3)ccc2O[C@@H]1CN(C)Cc1ccncc1`: the growth inhibition call was “inactive”.
In the case of `Nc1ncnc2c1ncn2[C@@H]1O[C@H](CO)[C@@H](O)[C@@H]1O`, the growth inhibition call was “inactive”.
For `CC(C)=CCc1c2c(c3occ(-c4ccc(O)cc4)c(=O)c3c1O)C=CC(C)(C)O2`, the growth inhibition call was “inactive”.
With `NCC[S@@](=O)c1c(-c2ccc(F)cc2)[nH]c2ccccc12`, the growth inhibition call is “inactive”.
Turning to `O=C1CN(N=Cc2ccc(-c3ccc([N+](=O)[O-])cc3)o2)C(=O)[N-]1.[Na+]`, the growth inhibition call was “inactive”.
